Shown are actives, neighbours in structure and some others; about 7.1% of the full set was active somewhere.
PINK1 expr mod: modulators of PINK1 expression; PINK1 immunofluorescence, high-content cytometry, 24 h; Potency, µM (doses to about 76.6 µM), without a hit: at the highest dose activation (PINK1 increase), usual class: activators; 410,000 tested, 0.2% active; active = well fitted activation curve with a large enough effect; inconclusive = small, poorly fitted or top-dose-only effect; cell line not stated here; note: potency is the fitted concentration of half-maximal effect; % of control where 0% means no effect; nearly all actives have a fitted effect of over 65% in size
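Compound titrations (5 concentrations, 24 h) on a stable cell line; DMSO and CCCP controls. Endpoint: fixed-cell PINK1 immunofluorescence with mitochondrial, cell and nuclear markers, scanned by microplate cytometer.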
IL1B secr inh: inhibitors of inflammasome signaling (IL-1 beta secretion) | THP-1 LPS/ATP IL-1B secretion, AlphaLISA, 16 h; hits give low values | activity change, % at 57.5 µM | 360,000 tested, 4.7% active | AID 743279; in the data active = activity change below about -50%; inconclusive = mostly about -30% to -49%; note: % is set by controls: 0 for no effect and ±100 for the full control effect
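Secreted IL-1B measured by AlphaLISA bead assay after 16 h compound exposure of THP-1 cells; compounds (final up to 57.5 uM) added 1 h before LPS (250 ng/mL) and ATP (1.25 mM) stimulation; lower signal means less secretion.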
SW480 rerep: induces DNA re-replication in SW480 colon adenocarcinoma cells; SW480 DNA re-replication, Hoechst DNA content imaging, 48 h; Potency, µM (titrated, usually from 46.1 µM), inactives show at the top dose re-replication activation, usual class: activators; 340,000 tested, 1.8% active; AID 624297; note: potency is the fitted concentration of half-maximal effect; % of control where 0% means no effect; nearly all actives have a fitted effect of over 55% in size
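SW480 cells exposed to compounds for 48 hr at 37 C, 5% CO2, then Hoechst-stained 40 min. Nuclear DNA content imaged by fluorescence scanning (405 nm excitation, 500-530 nm emission); re-replication scored as increased high-intensity nuclei.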
S2 tox: reduces viability in counter-screen for ATXN expression inhibitors; S2 cells (HEK-293 line with an ATXN2-luciferase reporter) viability, CellTiter-Fluor protease fluorescence, 24 h; Potency, µM (doses to about 56.7 µM), actives largely listed as cytotoxic; 400,000 tested, 0.49% active; AID 651635; note: potency is the fitted concentration of half-maximal effect; nearly all actives have a fitted effect of over 40% in size
MCF10A rerep: induces DNA re-replication in MCF 10a normal breast cells | MCF 10A DNA re-replication, Hoechst nuclear intensity, 48 h | Potency, µM (top dose mostly 46.1 µM), for inactives: at the highest dose activity, positive = re-replication, actives largely listed as activators | 350,000 tested, 2.9% active; note: potency is the fitted concentration of half-maximal effect; % of control where 0% means no effect; nearly all actives have a fitted effect of over 50% in size
ATXN2 expr inh: ATXN2 expression inhibition; HEK-293 ATXN2-luciferase reporter, luminescence, 24 h; Potency, µM (titrated, usually from 57 µM), for the others: top-dose activity change, negative = inhibition, most hits filed as inhibitors; 360,000 tested, 0.72% active; AID 1745845; note: potency is the fitted concentration of half-maximal effect; % is set by controls: 0 for no effect and ±100 for the full control effect; nearly all actives have a fitted effect of over 55% in size
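qHTS (up to 57 uM final) was run with 24 h compound exposure of reporter cells at 37 °C. Each well was multiplexed: SteadyGlo luminescence measured ATXN2-luciferase expression after a fluorogenic Gly-Phe-AFC viability readout (25 uM final).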
Numbers without * were called inactive; i = inactive; ? = inconclusive; · = no result given; ! = not confirmed by another sample; [ ] = remark or other dose. Unless noted, calls come from the whole dose curve; as a rule, active = well fitted curve in the direction sought with a large enough effect; inconclusive = small, poorly fitted or top-dose-only effect, or another doubt; inactive = no such curve, though single readings can be large; an effect the other way counts as inactive or inconclusive.

SMILES	PINK1 expr mod	IL1B secr inh	SW480 rerep	S2 tox	MCF10A rerep	ATXN2 expr inh
O=C(c1cc(-c2ccccc2)n[nH]1)N1CCc2c([nH]c3ccccc23)C1c1ccccn1 (centres undefined)	-1%	-65*	?	?	?	?
Cc1ccc(C(=O)Nc2nc(C)c(C(=O)Nc3ccc4c(c3)CCC4)s2)cc1	11%	79	5.8µM*	?	1µM*	24%
Cc1onc(-c2c(F)cccc2Cl)c1C(=O)NC1=NCCS1	-5%[38.3 µM]	-2	0%	i	2%	-6%
OC(CNCCN1CCNCC1)Cc1ccccc1 (centres undefined)	-1%	-10	-2%	i	0%	5%
COc1ccc(CN2C[C@@H](CO)O[C@@H](n3cnc4c(NCc5ccc(F)cc5)ncnc43)C2)cc1	0%	28	·	i	·	-9%
COc1ccc(C(=O)Nc2ccc(Cl)cn2)cc1Cl	·	?	?	i	18µM*	43%
Cc1ccc(/C=N/Nc2ccc(C(=O)O)cc2)s1	1%	18	3%	i	-1%	0.95µM*
CN(C)CC(C)(C)CNS(=O)(=O)c1ccc(Cl)c(Cl)c1	-2%	-54*!	?	i	?	-33%
CCOc1ccccc1NC(=O)CN(C)S(=O)(=O)c1ccc2nc(C)sc2c1	1%	·	·	·	·	·
Cc1ccc2c(c1)/C(=C/c1ccccc1F)C(=O)N2	6%	-5	-12%	?	6%	·
CNC(=O)C1CCC(Cn2c(=O)c3sccc3n(Cc3ccccc3)c2=O)CC1 (centres undefined)	-1%	·	·	i	·	15%
Cc1ccc(CN2C(=O)CN(C3CCCCCC3)C(=O)C2c2ccc(F)cc2)cc1 (centres undefined)	1%	·	·	·	·	·
COc1ccccc1N1C(C)=CC(=C(C#N)c2nc3ccccc3s2)C=C1C	-1%	18	18µM*	i	?	4%
C=C1C(=O)OC2C1CCC(C)C1C=CC(=O)C12C (centres undefined)	?	-68*	6.5µM*	?	2.1µM*	?
O=C(Nc1ccc(N2CCN(C(=O)c3cccs3)CC2)cc1)c1ccc(F)cc1	-1%	·	-11%	i	0%	-14%
O=c1[nH]cc(CCc2ccccc2)c2ncncc12	-1%	·	·	·	·	·
O=C1/C(=C/C=C/c2ccccc2)Oc2c1ccc(O)c2CN1CCN(CCO)CC1	0%	-6	24%	i	?	·
CO[C@H]1[C@H](NC(=O)c2ccsc2)c2ccccc2C12CCN(Cc1cccn1-c1ccccn1)CC2	0%	·	·	?	·	·
Cn1c(SCC(=O)N2CCc3ccccc3C2)nnc1-c1ccncc1	-1%	23	0%	i	12%	-7%
COc1cnc(-c2ccccn2)nc1Sc1ccccc1Cl	-4%[38.3 µM]	44	13µM*	?	?	?

Compound activity: PubChem, National Center for Advancing Translational Sciences (NCATS)
